# Assay results published in the supplement of paper PMC7801607.
# Tested on: Plasmodium berghei ANKA liver stage in HepG2-A16-CD81
# Experiment: % inhibition of liver stage parasite viability (luciferase); higher = more inhibition
# Conditions: 5 µM; 48 h
# Experimental: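 Single-concentration screen of the MMV Pandemic Response Box. P. falciparum NF54 asexual blood stages: pLDH assay, 72 h at 37 °C, 2 and 20 µM, n=2. Stage IV/V gametocytes (NF54): luciferase reporter (NF54-Pfs16-GFP-Luc, 48 h), ATP bioluminescence (24 h) and PrestoBlue (48 h) at 1 and 5 µM, n=1. P. berghei liver stage (luciferase in HepG2-A16-CD81, 48 h post infection) at 5 µM, n=4. All normalised to DMSO and kill controls as % inhibition.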
row,Structure (SMILES),% inhibition of liver stage parasite viability
1,Clc1cc2nc(C3CCNCC3)n(Cc3ccc(CNCCc4cnc[nH]4)cc3)c2cc1Cl,45.7%
2,O=c1cc(OCc2ccccc2)ccn1Cc1ccccc1,20.3%
3,Cc1cc(CCCOc2c(C)cc(-c3noc(C(F)(F)F)n3)cc2C)on1,-23.2%
4,CCC(C)n1ncn(-c2ccc(N3CCN(c4ccc(OCC5COC(Cn6cncn6)(c6ccc(Cl)cc6Cl)O5)cc4)CC3)cc2)c1=O (stereo not drawn),46.4%
5,O=C(O)c1ccccc1Sc1ncnc2sc3c(c12)CCC3,-30.6%
6,Cc1nc(Nc2ccc(F)cc2)nc(N2CCc3ccccc3C2C)c1C (stereo not drawn),52.5%
7,NC(=O)c1nccn([C@@H]2O[C@H](CO)[C@@H](O)[C@H]2O)c1=O,14.7%
8,Nc1nc(F)nc2c1ncn2[C@H]1O[C@@H](CO)[C@H](O)[C@@H]1O,76%
9,NC(=S)N/N=C/c1ncccc1N,63.5%
10,CCCC1(C2CC2)c2cc(Cl)ccc2NC(=O)N1C (stereo not drawn),-13.9%
11,COc1cc(C(C(=O)NC2CCCCC2)N(C(=O)Cc2c[nH]c3ccccc23)c2ccc(C(C)C)cc2)cc(OC)c1OC (stereo not drawn),18.7%
12,Oc1cccc(C(Nc2nccs2)c2ccc3cccnc3c2O)c1 (stereo not drawn),20.6%
13,COc1ccc(C)cc1NC(=O)c1ccc(S(=O)(=O)N2CCCCC2)cc1,30%
14,CCC[C@H](NC(=O)[C@@H]1[C@H]2CCC[C@H]2CN1C(=O)[C@@H](NC(=O)[C@@H](NC(=O)c1cnccn1)C1CCCCC1)C(C)(C)C)C(=O)C(=O)NC1CC1,6.72%
15,O=C(CSc1nnc(Br)n1-c1ccc(C2CC2)c2ccccc12)Nc1ccc(C(=O)O)cc1Cl,27.6%
16,CC(C)(C)c1ccc(C(Cn2cccc(C(F)(F)F)c2=O)NC2Cc3ccccc3C2)cc1 (stereo not drawn),2.01%
17,O=C1NC(=O)C(Br)=C1Br,35.8%
18,CC(C)Nc1nc2cc(Cl)c(Cl)cc2n1[C@H]1O[C@@H](CO)[C@H](O)[C@@H]1O,12.5%
19,C=C[C@]1(C)C[C@@H](OC(=O)CS[C@@H]2C[C@H]3CC[C@@H](C2)N3C)[C@]2(C)[C@H](C)CC[C@]3(CCC(=O)[C@H]32)[C@@H](C)[C@@H]1O,53%

row,Structure (SMILES),% inhibition of liver stage parasite viability
1,CCCCCCC1c2ccc(O)cc2Oc2cc(O)ccc21,42.4%
2,O=C(NCc1ncc(C(F)(F)F)cc1Cl)c1c(Cl)cccc1Cl,34.7%
3,CN(C)CCNC(=O)c1cccc2cccnc12,16.5%
4,CC(C)CCN1C(=O)C(C2=NS(=O)(=O)c3cc(NS(C)(=O)=O)ccc3N2)=C(O)[C@@H]2[C@H]3CC[C@H](C3)[C@@H]21,47.3%
5,CC(C)(C)c1ccc(C(=O)NC(=O)N2CCCc3ccccc32)cc1,15.6%
6,Cc1nc2ccc(Oc3ccccc3)cc2c2c1CCN2CCc1ccccc1,27%
7,Cc1c(OCC(F)(F)F)ccnc1CS(=O)c1nc2ccccc2[nH]1 (stereo not drawn),-23.2%
8,O=C(CP(=O)(O)O)NCCc1cccc(Oc2ccccc2)c1,27.3%
9,N[C@@H]1CN(c2c(F)cc3c(=O)c(C(=O)O)cn([C@@H]4C[C@@H]4F)c3c2Cl)CC12CC2,-19.2%
10,CCOC(=O)Nc1cc(NC(C)CC(C)CN(CC)CC)c2nc(-c3ccccc3)c(-c3ccccc3)nc2n1 (stereo not drawn),55.5%
11,O=S(=O)(NCB(O)O)c1cc2c(Cl)ccc(Cl)c2s1,-37.4%
12,CN(C)CC(=O)Nc1ccc2[nH]c(=O)c3ccccc3c2c1,9.83%
13,Cc1nc(-c2ccc(C3N(C)c4ccc(F)cc4C(=O)N3c3ccccc3)s2)cs1 (stereo not drawn),31.9%
14,CCc1cc(Nc2cc(=O)n(CCN3CCN(C(=O)c4ccccc4)CC3)c(=O)[nH]2)ccc1C,10.7%
15,CCOC(=O)N[C@@H]1CC[C@@H]2[C@@H](C1)C[C@H]1C(=O)O[C@H](C)[C@H]1[C@H]2/C=C/c1ccc(-c2cccc(F)c2)cn1,33.5%
16,O=C(N[C@H](Cc1cccc2ccccc12)C(=O)NCCc1c[nH]cn1)C1Cc2ccccc2C1,21.8%
17,Cc1nc(N(C)C(=O)Cc2ccc(-c3ccccn3)cc2)sc1S(N)(=O)=O,24.8%
18,COc1ccc(C[C@@H](C)[C@@H](C)Cc2ccc(OC)c(OC)c2)cc1OC,4.88%
19,Nc1nnnn1CCOc1c2[nH]c3ccc(Cl)cc3c2cc2c1[nH]c1ccc(Cl)cc12,24.1%
